Screening data from PubChem BioAssay.
CYP2C19 inh – blockers of cytochrome P450 2C19 activity – biochemical, luminescence, ADME assay, primary screen | P33261 | CYP2C19 Supersomes, luciferin-H EGE luminescence, 30 min | inhibition, % at 5 µM | 96,000 tested, 21% active | AID 778, 2007;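 active = CYP2C19 inhibition above a set limit at 5 µM in the primary screen, cut at about 50% in these data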;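 note: plate controls were negative control wells for no effect and 2.5 mM tranylcypromine positive control for full effect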
Target sequence (P33261 whole entry, looked up): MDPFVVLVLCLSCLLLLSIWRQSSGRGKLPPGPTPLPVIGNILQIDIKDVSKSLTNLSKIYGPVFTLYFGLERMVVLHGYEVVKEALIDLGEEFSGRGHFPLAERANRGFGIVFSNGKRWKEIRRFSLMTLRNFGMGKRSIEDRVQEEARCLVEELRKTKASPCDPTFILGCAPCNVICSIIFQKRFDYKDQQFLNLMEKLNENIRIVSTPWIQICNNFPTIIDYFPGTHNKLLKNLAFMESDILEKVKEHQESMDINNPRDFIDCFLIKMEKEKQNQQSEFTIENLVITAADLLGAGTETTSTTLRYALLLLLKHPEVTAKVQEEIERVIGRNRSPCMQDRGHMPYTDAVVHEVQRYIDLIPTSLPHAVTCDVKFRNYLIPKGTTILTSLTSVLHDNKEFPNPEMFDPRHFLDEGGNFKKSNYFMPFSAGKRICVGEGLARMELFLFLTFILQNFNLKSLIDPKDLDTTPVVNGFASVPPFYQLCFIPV
PLK1 kinase inh – human PLK1 kinase inhibitors, primary screen, biochemical, TR-FRET. inhibition, % at 10 µM. recombinant PLK1 kinase, TR-FRET peptide phosphorylation. Serine/threonine-protein kinase PLK1 (Homo sapiens), P53350. 97,000 tested, 0.53% active;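 active = inhibition of 50% or more in the single-concentration screen; inactive = inhibition below 50%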;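 note: 0% = DMSO max control and 100% = H-89 dihydrochloride min control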
CYP2C9 inhib – blockers of cytochrome P450 2C9 activity – biochemical, luminescence, ADME assay, primary screen | CYP2C9 Supersomes, luciferin-H conversion | 96,000 tested, 20% active | inhibition, % at 5 µM | AID 777, 2007;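 active = blocking of liver enzyme CYP2C9 beyond about 50% at 5 µM, limit read from the data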
PLK1 PBD inh – Plk1 polo box domain binding inhibitors, primary screen, biochemical, fluorescence polarization | inhibition, %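 (tested at about 20 µM)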 | Serine/threonine-protein kinase PLK1 (Homo sapiens), P53350 | 97,000 tested, 0.13% active | Plk1 PBD phosphopeptide binding; in the data active = inhibition above about 34%, passing the limit was not always enough
CYP2C9 act – human CYP2C9 activators, primary screen, biochemical, luminescence. 96,000 tested, 1.4% active. recombinant CYP2C9, luciferin-H conversion; stronger effect = higher value; factor 1 = untreated enzyme, 0 = blocked. activation factor at 5 µM. AID 1024, 2008. Cytochrome P450 2C9 (Homo sapiens), P11712;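 active = activation factor of 2 or more for CYP2C9 at a 5 µM dose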;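 note: 0 = sulfaphenazole-blocked wells and 1 = vehicle-only wells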
CYP2C19 activ – human CYP2C19 activators, primary screen, biochemical, luminescence; Cytochrome P450 2C19 (Homo sapiens), P33261; activation factor at 5 µM; AID 1025, 2008; 96,000 tested, under 10 active; recombinant CYP2C19, luciferin-H EGE luminescence; stronger effect = higher value; 0 = fully inhibited enzyme, 1 = untreated enzyme;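 active = activation factor of at least 2 at 5 µM in the primary screen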;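 note: 0 = wells with 2.5 mM tranylcypromine and 1 = vehicle-only wells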
The depositor's hits bear a star; · = no result given. Most compounds without a hit are left out; they make up all but 28% or so of the library.

SMILES | CYP2C19 inh | PLK1 kinase inh | CYP2C9 inhib | PLK1 PBD inh | CYP2C9 act | CYP2C19 activ
Cc1noc(/C=C/N(C)C)c1S(=O)(=O)N1CCc2ccccc21 | 67* | 0 | 48 | -7 | 0.5 | 0.3
CC1=C(C(=O)OC2CCCCCCC2)C(c2cccc(O)c2)NC(=O)N1 (stereo not given) | 81* | -2 | 81* | 15 | 0.2 | 0.2
NC1=NC(c2ccccc2Cl)n2c(nc3ccccc32)N1 (stereo not given) | -3 | -12 | -3 | -22 | 1 | 1
CCn1c(SCC(=O)NCc2cccs2)nc2c1c(=O)n(C)c(=O)n2C | 4 | · | 0 | · | 1 | 1
O=C(NCC(c1cccnc1)N1CCN(c2ccc(F)cc2)CC1)c1cccc(Cl)c1 (stereo not given) | 45 | -6 | 52* | -9 | 0.5 | 0.6
CCC/C(=N/NC(=O)c1csc(C)c1C)c1ccc(Cl)s1 | 31 | -7 | 0 | 3 | 1 | 0.7
COc1ccc(N2Cc3cccc(C(=O)O)c3C2=O)cc1 | 5 | -13 | 1 | -9 | 1 | 0.9
COc1ccc(OC)c(S(=O)(=O)N(C)CC(=O)N2CCc3ccccc3C2)c1 | 68* | -11 | 80* | 15 | 0.2 | 0.3
COc1ccc(S(=O)(=O)NCc2ccccc2)cc1 | 97* | -16 | -73 | -29 | 1.7 | 0
Cc1ccccc1OCC(=O)N/N=C/c1ccc(Sc2nc3ccccc3s2)o1 | 74* | -11 | 83* | -34 | 0.2 | 0.3
O=C(c1ccc(F)cc1)N1CCC(N2CCOCC2)CC1 | 6 | -11 | 5 | -19 | 1 | 0.9
O=C(OCC(=O)N1CCN(C(=O)c2ccco2)CC1)c1ccccc1OCc1ccc(Cl)cc1 | 39 | · | 77* | · | 0.2 | 0.6
CCOC(=O)N1CCN(S(=O)(=O)c2cc(Br)cc3c2N(C(=O)CC)CC3)CC1 | -6 | · | -6 | · | 1.1 | 1.1
CCc1cc(=O)oc2cc(C)c(CN3CCCC(C)C3)c(O)c12 (stereo not given) | 44 | -11 | 38 | -6 | 0.6 | 0.6
COc1ccc(Cl)cc1NC(=O)Nn1cnnc1 | 0 | 6 | -1 | -12 | 1 | 1
COc1ccc(NC(=O)CCCC(=O)OCC(F)(F)C(F)F)cc1 | 41 | -1 | 9 | -19 | 0.9 | 0.6
Cc1cc(F)ccc1S(=O)(=O)Nc1c(C)n(C)n(-c2ccccc2)c1=O | 91* | 3 | 50* | -18 | 0.5 | 0.1
CCCN1CCN(C(=O)Cn2c(=O)oc3cc(S(=O)(=O)NCc4ccccc4)ccc32)CC1 | -9 | · | 27 | · | 0.7 | 1.1
Cc1cccc(OCc2nnc(SCC(=O)NCCc3ccccc3)o2)c1 | 20 | 2 | -3 | -13 | 1 | 0.8
CN(/N=C/c1ccncc1)c1cnn(-c2ccc(F)c(Cl)c2)c(=O)c1Cl | 91* | 14 | 93* | 11 | 0.1 | 0.1
Cc1ccc(NC(=O)C2CCCN(S(=O)(=O)c3cnc[nH]3)C2)cc1C (stereo not given) | 90* | -4 | 86* | -4 | 0.1 | 0.1
COc1ccccc1N1CCN(C(=O)COc2ccc(Cl)cc2Br)CC1 | 54* | -12 | 8 | -1 | 0.9 | 0.5
CC(C)C(c1nnnn1Cc1cccs1)N1CCN(c2ccccc2)CC1 (stereo not given) | -2 | -7 | 5 | -13 | 0.9 | 1
COC(=O)C(CCSC)NC(=O)CNS(=O)(=O)c1ccc(Cl)cc1 (stereo not given) | 21 | -3 | 22 | 2 | 0.8 | 0.8
CC(=O)Nc1cccc(NC(=O)CSc2nnnn2C(C)C)c1 | 42 | -9 | 17 | -11 | 0.8 | 0.6
SMILES | CYP2C19 inh | PLK1 kinase inh | CYP2C9 inhib | PLK1 PBD inh | CYP2C9 act | CYP2C19 activ
O=C(NCc1cccs1)c1nc2c(nnn2Cc2ccc(F)cc2)c(=O)[nH]1 | · | -12 | · | 0 | · | ·
O=C(Nc1ccc(Cl)cn1)C1CCCN1S(=O)(=O)c1ccc(Cl)cc1 (stereo not given) | 43 | -2 | 74* | -3 | 0.3 | 0.6
Cn1c(Cc2ccccc2)nnc1SCC(=O)Nc1ccc2c(c1)OCCO2 | 75* | -79 | 74* | -26 | 0.3 | 0.3
CCC(C)(C)NC(=O)C(c1cccc(OC)c1)N(C(=O)c1ccn[nH]1)c1cccc(OC)c1 (stereo not given) | 74* | -14 | 23 | -13 | 0.8 | 0.3
Cc1ccc(S(=O)(=O)Nc2cccc3ncccc23)s1 | 45 | -12 | -154 | 3 | 2.5* | 0.6
Cc1ccc(SCc2cc(=O)[nH]c(N3CCN(C)CC3)n2)cc1 | 12 | -11 | 11 | 2 | 0.9 | 0.9
CC(=O)c1c(COC(=O)c2ccco2)nc2ccccc2[n+]1[O-] | 60* | · | 63* | · | 0.4 | 0.4
O=C(CSCSCC(=O)NCC1CCCO1)NCC1CCCO1 (stereo not given) | -17 | -9 | -6 | 9 | 1.1 | 1.2
Cc1nn(C)c(N)c1C(O)(c1nccn1C)C(F)(F)F (stereo not given) | -2 | · | 4 | · | 1 | 1
Cc1ccc(S(=O)(=O)c2c(N)n(CCN3CCOCC3)c3nc4ccccc4nc23)cc1C | 72* | -15 | 0 | -14 | 1 | 0.3
Fc1cc2ncn(Cc3ccccc3)c2cc1F | 45 | 14 | 26 | 10 | 0.7 | 0.5
Cc1ccc(C)c(NS(=O)(=O)c2cc(C(=O)Nc3ccccc3-c3ccccc3)ccc2Cl)c1 | 79* | -6 | 70* | -11 | 0.3 | 0.2
N#CCCn1nc(-c2ccccc2)cc1Nc1ccccc1NC(=O)c1cccs1 | 97* | · | 96* | · | 0 | 0
CC1CCN(S(=O)(=O)c2ccc(Br)s2)CC1 | 95* | -3 | 43 | -7 | 0.6 | 0
CCCN1C(=O)/C(=C2\SC(N3CCCCC3)=NC2=O)c2ccccc21 | 41 | -13 | 19 | -4 | 0.8 | 0.6
CCOC(=O)N1CCC(N2C(=O)c3ccccc3C2=O)CC1 | 16 | · | 44 | · | 0.6 | 0.8
Nn1cc(-c2ccccc2)nc1SCC(=O)N1CCN(S(=O)(=O)c2ccc(Cl)cc2)CC1 | 6 | · | 12 | · | 0.9 | 0.9
C=CCOc1c(Cl)cc(CNCCC)cc1Cl | 59* | 0 | 24 | 4 | 0.8 | 0.4
O=C(CSCc1ccc(Cl)cc1)N/N=C/c1ccc(Cl)cc1Cl | 6 | -4 | 29 | -34 | 0.7 | 0.9
CN(c1ccc(C(=O)N2CCN(Cc3ccc4c(c3)OCO4)CC2)cc1)S(=O)(=O)c1ccccc1 | 79* | 0 | 94* | -27 | 0.1 | 0.2
Cc1ccc(C(=O)CCC2CCCCC2=O)cc1 (stereo not given) | 84* | 1 | 42 | -26 | 0.6 | 0.2
C=CCn1c(SCC2=C(C(=O)OCC)C(C)NC(=O)N2)nnc1C1CCCCC1 (stereo not given) | 13 | -14 | -9 | 11 | 1.1 | 0.9
O=C(NCCSc1ccc(Cl)cc1)c1ccco1 | 84* | 3 | 51* | 28 | 0.5 | 0.2
